Experimental data taken from PubChem BioAssay (Tox21).
Inconclusive results are not listed. Activity calls are given as the source filed them. Unless noted, the call rests on the fitted dose curve; in most records, active means well fitted curve in the direction sought with a large enough effect in the repeat runs; inconclusive means weak or mixed curves; inactive means no such curve, though single readings can be large; an effect the other way counts as inactive or inconclusive.

Experiments:
[1] = qHTS assay to identify small molecule agonists of the RXR signaling pathway - cell viability counter screen (AID 1159529);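 further: HEK 293T cells carrying an RXR-alpha UAS beta-lactamase reporter; series mostly up to about 77 µM; nearly all actives have a fitted effect of over 50% in size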
Outline: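 Steps: seed RXR-alpha-UAS-bla HEK 293T cells in assay medium containing 2% charcoal-stripped FBS; incubate 5 hr; add compounds in DMSO; incubate 16 hr at 37 C; after the bla read, add CellTiter-Glo and read luminescence at 30 min.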

[2] = qHTS assay to identify small molecule antagonists of the retinoid acid receptor (RAR) signaling pathway - cell viability counter screen (AID 1159551); further: nearly all actives have a fitted effect of over 35% in size
Outline: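 Seed C3RL4 cells; next day add compound, then retinol to 1 uM final; incubate 6 h at 37 C; add CellTiter-Glo; read luminescence after 30 min at RT.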

[3] = qHTS assay to identify small molecule antagonists of the retinoic acid receptor (RAR) signaling pathway (AID 1159552; further: nearly all actives have a fitted effect of over 50% in size)
Outline: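 Retinol at 1 uM final stimulated RARE-luciferase expression in C3RL4 cells exposed to test compounds for 6 hr at 37 C. Reduced luminescence, read 30 min after detection reagent, indicated pathway antagonism.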

[4] = qHTS assay to identify small molecule agonists of the retinoic acid receptor (RAR) signaling pathway (AID 1159553)
Outline: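 Activation of retinol signaling was monitored via a RARE luciferase reporter in C3RL4 cells. After 6 hr compound treatment at 37 C, detection reagent was added for 30 min at room temperature before luminescence reading.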

[5] = qHTS assay to identify small molecule antagonists of the estrogen related receptor (ERR) signaling pathway from Tox21 library - cell viability counter screen (AID 1224834); further: nearly all actives have a fitted effect of over 30% in size
Outline: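 CellTiter-Fluor fluorescence measured; ERR cells; 17.5 h compound incubation at 37 C; 30 min reagent step.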

[6] = molecular target: Luciferin 4-monooxygenase (Photinus pyralis) (UniProt P08659); experiment: qHTS assay to identify small molecule inhibitors of firefly luciferase (AID 1224835); further: series mostly up to about 120 µM; nearly all actives have a fitted effect of over 25% in size
Sequence of Luciferin 4-monooxygenase (Photinus pyralis) (P08659 whole entry, looked up): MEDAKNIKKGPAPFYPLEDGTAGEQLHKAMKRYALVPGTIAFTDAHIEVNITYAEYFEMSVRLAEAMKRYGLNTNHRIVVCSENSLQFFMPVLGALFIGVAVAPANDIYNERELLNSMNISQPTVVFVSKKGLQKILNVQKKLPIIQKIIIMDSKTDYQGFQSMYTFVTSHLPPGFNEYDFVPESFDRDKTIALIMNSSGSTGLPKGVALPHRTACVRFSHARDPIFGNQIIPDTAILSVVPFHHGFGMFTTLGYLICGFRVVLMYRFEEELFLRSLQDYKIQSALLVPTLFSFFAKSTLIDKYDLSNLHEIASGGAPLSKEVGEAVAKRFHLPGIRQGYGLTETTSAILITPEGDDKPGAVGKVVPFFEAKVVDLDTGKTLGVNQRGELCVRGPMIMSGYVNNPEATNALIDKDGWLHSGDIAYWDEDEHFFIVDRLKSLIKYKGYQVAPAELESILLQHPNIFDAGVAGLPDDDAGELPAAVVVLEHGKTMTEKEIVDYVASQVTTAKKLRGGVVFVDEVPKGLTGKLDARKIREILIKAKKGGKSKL
Outline: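 Biochemical qHTS: compounds run as interplate titrations against purified firefly enzyme, with D-luciferin and ATP each at its KM concentration. Light output recorded by CCD imaging.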

[7] = qHTS assay to identify small molecule agonists of the constitutive androstane receptor (CAR) signaling pathway - cell viability counter screen (AID 1224836); further: series mostly up to about 92 µM; nearly all actives have a fitted effect of over 45% in size
Outline: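 Cells were seeded and incubated 4 hrs. Compounds were added across 15 concentrations together with PK11195 at 0.75 uM final. Plates were incubated 23 hrs at 37 C. CellTiter-Fluor was added and fluorescence measured.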

[8] = qHTS assay to identify small molecule antagonists of the constitutive androstane receptor (CAR) signaling pathway - cell viability counter screen (AID 1224837); further: series mostly up to about 92 µM; nearly all actives have a fitted effect of over 45% in size
Outline: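 Using CellTiter-Fluor, viability is scored in HepG2 cells stably carrying hCAR and a 2.2kb CYP2B6 reporter after 23 hr compound exposure across 15 concentrations, with CITCO present at 50 nM.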

[9] = molecular target: Nuclear receptor subfamily 1 group I member 3 (Homo sapiens) (UniProt Q14994); experiment: qHTS assay to identify small molecule antagonists of the constitutive androstane receptor (CAR) signaling pathway (AID 1224838);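 further: HepG2 cells stably expressing hCAR with CYP2B6 luciferase reporter stimulated by CITCO; nearly all actives have a fitted effect of over 40% in size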
Sequence of Nuclear receptor subfamily 1 group I member 3 (Homo sapiens) (Q14994 whole entry, looked up): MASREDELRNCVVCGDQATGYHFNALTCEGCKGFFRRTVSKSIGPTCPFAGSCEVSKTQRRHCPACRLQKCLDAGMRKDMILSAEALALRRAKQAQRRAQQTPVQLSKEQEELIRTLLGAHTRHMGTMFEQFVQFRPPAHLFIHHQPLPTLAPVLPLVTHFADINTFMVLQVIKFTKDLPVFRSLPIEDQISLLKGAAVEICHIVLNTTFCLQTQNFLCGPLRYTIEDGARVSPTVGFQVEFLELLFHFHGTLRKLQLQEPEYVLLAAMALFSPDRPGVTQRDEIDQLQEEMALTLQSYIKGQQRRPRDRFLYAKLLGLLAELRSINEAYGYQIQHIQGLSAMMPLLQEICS
Outline: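 Reporter luminescence was quantified after 24 h exposure of hCAR/CYP2B6-2.2kb double-stable HepG2 cells to compounds at 15 concentrations in the presence of 50 nM CITCO final.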

[10] = molecular target: Nuclear receptor subfamily 1 group I member 3 (Homo sapiens) (UniProt Q14994); experiment: qHTS assay to identify small molecule agonists of the constitutive androstane receptor (CAR) signaling pathway (AID 1224839);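 further: HepG2 cells stably carrying human CAR and a CYP2B6 luciferase reporter; series mostly up to about 92 µM; nearly all actives have a fitted effect of over 15% in size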
Outline: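 Cells were plated and incubated 4 hrs, then dosed with compounds at 15 concentrations. PK11195 was added to 0.75 uM final. After 24 hrs at 37 C, luciferase luminescence was measured.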

[11] = qHTS assay to identify small molecule antagonists of the estrogen related receptor signaling pathway with the pleiotropic PPARgamma coactivator (PGC) from Tox21 10K library - cell viability counter screen (AID 1224840; active means well fitted cell-killing curve with a large enough effect in the repeat runs, not every such curve was filed as active; further: nearly all actives have a fitted effect of over 40% in size)
Outline: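 Here the PGC/ERR cells serve as a cytotoxicity control: they are exposed to compounds for 17.5 hours at 37 C, and live-cell signal is quantified using CellTiter-Fluor fluorescence.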

[12] = molecular target: Thyrotropin receptor (Homo sapiens) (UniProt P16473); experiment: qHTS assay to identify small molecule agonists of the thyroid stimulating hormone receptor (TSHR) signaling pathway (AID 1224843; calls by dose curve; further: nearly all actives have a fitted effect of over 45% in size)
Sequence of Thyrotropin receptor (Homo sapiens) (P16473 whole entry, looked up): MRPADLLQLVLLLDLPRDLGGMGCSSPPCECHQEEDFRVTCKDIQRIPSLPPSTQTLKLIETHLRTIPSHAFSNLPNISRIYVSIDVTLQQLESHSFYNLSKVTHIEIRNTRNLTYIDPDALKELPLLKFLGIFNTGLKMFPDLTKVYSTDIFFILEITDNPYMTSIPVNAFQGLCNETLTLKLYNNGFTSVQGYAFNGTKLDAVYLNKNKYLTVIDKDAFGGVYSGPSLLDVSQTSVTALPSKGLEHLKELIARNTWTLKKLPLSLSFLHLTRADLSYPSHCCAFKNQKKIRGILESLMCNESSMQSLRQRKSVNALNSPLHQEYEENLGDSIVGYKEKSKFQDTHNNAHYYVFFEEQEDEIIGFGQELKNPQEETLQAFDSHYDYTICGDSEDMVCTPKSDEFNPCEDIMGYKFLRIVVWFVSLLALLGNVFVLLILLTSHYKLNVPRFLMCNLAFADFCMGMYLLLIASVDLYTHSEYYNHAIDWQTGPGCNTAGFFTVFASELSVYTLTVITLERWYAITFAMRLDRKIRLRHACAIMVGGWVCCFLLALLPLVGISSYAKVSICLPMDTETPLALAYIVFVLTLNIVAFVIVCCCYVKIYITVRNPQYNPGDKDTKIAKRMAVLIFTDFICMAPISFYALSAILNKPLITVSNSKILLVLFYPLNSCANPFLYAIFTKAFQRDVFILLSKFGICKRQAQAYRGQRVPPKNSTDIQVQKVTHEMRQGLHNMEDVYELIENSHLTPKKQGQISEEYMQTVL
Outline: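 Steps: seed 800 TSHR-HEK293 cells per well; add test compound and hold 30 min at ambient temperature; dispense cAMP-d2 then anti-cAMP cryptate; incubate 1 h at ambient; measure fluorescence intensity.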

[13] = qHTS assay to identify small molecule agonists of the hypoxia (HIF-1) signaling pathway - cell viability counter screen (AID 1224844; calls by dose curve; further: nearly all actives have a fitted effect of over 50% in size)
Outline: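 Multiplexed with the HRE beta-lactamase assay, this viability read used CellTiter-Glo luminescence (30 min, RT) on HRE-bla ME-180 cells treated 17 hrs with compounds in 0.5% dialyzed FBS medium.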

[14] = qHTS assay to identify small molecule agonists of H2AX (AID 1224845; active means well fitted activation curve with a large enough effect in the signal ratio in the repeat runs, not every such curve was filed as active; the % refers to the signal ratio)
Outline: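 Wild-type CHO-K1 cells, plated overnight, exposed 3hr at 37C to 15 concentrations (0.76% DMSO final). Lysed, then HTRF anti-pH2AX (S139) cryptate and anti-H2AX-d2 antibodies, 24 hr room temperature; 665/620 nm emission read.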

[15] = qHTS assay to identify small molecule agonists of the hypoxia (HIF-1) signaling pathway (AID 1224846; active means well fitted activation curve with a large enough effect in the signal ratio in the repeat runs, not every such curve was filed as active; the % refers to the signal ratio)
Outline: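 Hypoxia-pathway activation was scored as increased beta-lactamase from an HRE-controlled reporter in ME-180 cells; plated at 2,000 cells per well with 0.5% dialyzed FBS, they were exposed 17 hrs to compounds and then given CCF4-AM.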

[16] = qHTS assay to identify small molecule agonists of H2AX - cell viability counter screen (AID 1224847; calls by dose curve; further: top concentration of the series differs between compounds; nearly all actives have a fitted effect of over 30% in size)
Outline: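 Cytotoxicity counter screen in wild-type CHO-K1 cells: a 3 hr compound treatment at 37C across 15 concentrations, followed by CellTiter-Glo luminescence to gauge viable cells.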

[17] = qHTS RealTime-Glo MT Cell Viability Assay in HepG2 cells - 24 hour (AID 1224867); further: nearly all actives have a fitted effect of over 50% in size
Outline: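 qHTS, HepG2, 600 cells/well, RealTime-Glo (NanoLuc + prosubstrate) added with cells; 5 h preincubation; DMSO compound addition; 37 C; luminescence at 0/8/16/24/32/40 h.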
On the % scale 0 is the no-effect control and ±100 the full control effect.

COC(=O)/C=C\C(=O)O
inactive: outcome [1] | outcome [2] | outcome [3] | Potency [4] | outcome [5] | Potency [6] | outcome [7] | outcome [8] | Potency [9] | Potency [10] | outcome [11] | outcome [12] | outcome [13] | outcome [14] | outcome [15] | outcome [16] | outcome [17]

CC1(C)CC(OC(=O)CCCCCCCCC(=O)OC2CC(C)(C)NC(C)(C)C2)CC(C)(C)N1
inactive: activity change, negative = cytotoxicity [1] -17.6% [at 15.8 µM] | activity change, negative = cytotoxicity [2] -0.597% [at 19 µM] | activity, negative = inhibition [3] 10.8% [at 19 µM] | Potency [4] | viability change, negative = cytotoxic [5] -0.749% [at 19 µM] | activity change, negative = inhibition [6] 0.839% [at 23.6 µM] | viability change, negative = cytotoxic [7] -0.169% [at 19 µM] | activity change, negative = cytotoxicity [8] -3.96% [at 19 µM] | activity, negative = inhibition [9] 7.36% [at 19 µM] | activation [10] -1.81% [at 19 µM] | viability change, negative = cytotoxic [11] -0.192% [at 19 µM] | activation [12] -8.72% [at 19 µM] | activation (H2AX phosphorylation) [14] 0.0652% [at 31.6 µM] | activation [15] -0.0727% [at 15.8 µM] | activity change, negative = cytotoxicity [16] -4.19% [at 31.6 µM] | activity change, negative = cytotoxicity [17] 2.8% [at 15.8 µM]

COS(=O)(=O)O
inactive: outcome [1] | outcome [2] | outcome [3] | Potency [4] | outcome [5] | Potency [6] | outcome [7] | outcome [8] | Potency [9] | Potency [10] | outcome [11] | outcome [12] | outcome [13] | outcome [14] | outcome [15] | outcome [16] | outcome [17]

Cc1ccc(C(=O)O)cc1[N+](=O)[O-]
inactive: outcome [1] | outcome [2] | outcome [3] | Potency [4] | outcome [5] | Potency [6] | outcome [7] | outcome [8] | Potency [9] | Potency [10] | outcome [11] | outcome [12] | outcome [14] | outcome [15] | outcome [16] | outcome [17]

OCC1CCC(CO)CC1 (stereo not drawn)
inactive: outcome [1] | outcome [2] | outcome [3] | Potency [4] | outcome [5] | Potency [6] | outcome [7] | outcome [8] | Potency [9] | Potency [10] | outcome [11] | outcome [12] | outcome [14] | outcome [15] | outcome [17]

CCOCCOCC
inactive: outcome [1] | outcome [2] | outcome [3] | Potency [4] | outcome [5] | Potency [6] | outcome [7] | outcome [8] | Potency [9] | Potency [10] | outcome [11] | outcome [12] | outcome [14] | outcome [15] | outcome [17]

COC(=O)c1cccc(Cl)c1
inactive: outcome [1] | outcome [2] | outcome [3] | Potency [4] | outcome [5] | Potency [6] | outcome [7] | outcome [8] | Potency [9] | Potency [10] | outcome [11] | outcome [12] | outcome [14] | outcome [15] | outcome [16] | outcome [17]

[O]=[Mo](=[O])=[O]
inactive: activity change, negative = cytotoxicity [1] -1.21% [at 15.8 µM] | activity change, negative = cytotoxicity [2] 3.04% [at 19 µM] | activity, negative = inhibition [3] 8.42% [at 19 µM] | Potency [4] | viability change, negative = cytotoxic [5] 3.34% [at 19 µM] | activity change, negative = inhibition [6] 0.269% [at 23.6 µM] | viability change, negative = cytotoxic [7] -3.23% [at 19 µM] | activity change, negative = cytotoxicity [8] -0.0508% [at 19 µM] | activity, negative = inhibition [9] -9.59% [at 19 µM] | activation [10] -3.75% [at 19 µM] | viability change, negative = cytotoxic [11] -2.25% [at 19 µM] | activation [12] -6.48% [at 19 µM] | activity change, negative = cytotoxicity [13] -18.3% [at 15.8 µM] | activation (H2AX phosphorylation) [14] -3.3% [at 31.6 µM] | activation [15] -0.622% [at 15.8 µM] | activity change, negative = cytotoxicity [17] 2.84% [at 15.8 µM]
